# Screening data as filed in PubChem.
# uPA surface inh: qHTS for Inhibitors of Cell Surface uPA Generation | hit rate 0.31% among 330,000 | Potency, µM (doses to about 38.3 µM), for inactives: at the highest dose activity change, negative = inhibition, usual class: inhibitors | cell surface uPA generation assay, qHTS; active = well fitted inhibition curve with a large enough effect; inconclusive = small, poorly fitted or top-dose-only effect; inactive = no such curve, though single readings can be large or run the other way; tested in mouse RAW 264.7 cells; also: potency is read from the fitted curve at half-maximal effect; % is scaled to controls: 0 for no effect and ±100 for the full control effect; nearly all actives have a fitted effect of over 55% in size
# S2 tox: Viability Counterscreen for Primary qHTS for Inhibitors of ATXN expression | S2 cells (HEK-293 line with an ATXN2-luciferase reporter) viability, CellTiter-Fluor protease fluorescence, 24 h | Potency, µM (titrated, usually from 56.7 µM), usual class: cytotoxic | hit rate 0.49% among 400,000 | AID 651635, 2014; also: potency is read from the fitted curve at half-maximal effect; nearly all actives have a fitted effect of over 40% in size
# Giardia killer: Small Molecules that selectively kill Giardia lamblia: qHTS. activity change, % at 7.66 µM, hits read low. AID 540267, 2011. hit rate 0.15% among 340,000. Giardia lamblia trophozoite viability; in the data active = activity change below about -80%; inconclusive = between about -30% and that limit;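 also: parasites exposed to compound for two days anaerobically before the ATP read; % is scaled to controls: 0 for no effect and ±100 for the full control effect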
#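 Viability, read as ATP luminescence: trophozoites at 100 cells/well, compound added, 48 hrs anaerobic at 37 deg C, then 15-30 min room-temperature development before reading.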
# HepG2 viability: qHTS for Inhibitors of TGF-b: Cytotox Counterscreen; HepG2 CAGA-GFP viability, ATP luminescence, 18 h; Potency, µM (series often up to 46.1 µM), for inactives: top-dose activity change, negative = cytotoxicity, most hits filed as cytotoxic; AID 588856, 2011; hit rate 0.76% among 410,000; also: potency is read from the fitted curve at half-maximal effect
#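 CellTiter-Glo luminescence gave cytotoxicity after 18 hours at 37 degrees C. The cells were HepG2 CAGA-GFP in 1% FBS DMEM, stimulated with 500 pg/mL TGF-beta after compound addition. %Activity was normalised to no-cell wells (complete cell-killing) and DMSO (no toxicity), and curves were fitted and classified.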
# TGFb SMAD3 inh: qHTS for Inhibitors of TGF-b; HepG2 CAGA-GFP TGF-b/SMAD3 reporter, GFP fluorescence, 18 h; TGF-beta stimulated, 500 pg/mL final; Potency, µM (doses to about 46.1 µM), for the others: top-dose activity, negative = inhibition, actives largely listed as inhibitors; hit rate 1.2% among 410,000; also: potency is read from the fitted curve at half-maximal effect; % is scaled to controls: 0 for no effect and ±100 for the full control effect; nearly all actives have a fitted effect of over 65% in size
#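 TGF-beta reporter screen: HEPG2 CAGA-GFP, 1% FBS, 500 pg/mL TGF-beta final, 18 h; per-cell GFP summed per well; curves fitted and categorized by class.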
# ATXN2 expr inh: Primary qHTS for Inhibitors of ATXN expression | AID 1745845, 2022 | HEK-293 ATXN2-luciferase reporter, luminescence, 24 h | hit rate 0.72% among 360,000 | Potency, µM (titrated, usually from 57 µM), inactives show top-dose activity change, negative = inhibition, hits mostly inhibitors; also: potency is read from the fitted curve at half-maximal effect; % is scaled to controls: 0 for no effect and ±100 for the full control effect; nearly all actives have a fitted effect of over 55% in size
#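 qHTS (up to 57 uM final) was run with 24 h compound exposure of reporter cells at 37 °C. Each well was multiplexed: SteadyGlo luminescence measured ATXN2-luciferase expression after a fluorogenic Gly-Phe-AFC viability readout (25 uM final).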
# * = called active by the depositor; i = inactive; ? = inconclusive; · = not tested or not shown; ! = not active in a repeat. Rows were chosen to be rich in hits. Some 2.6% of all compounds tested hit in one or more screens of this group. Unless noted, calls follow the shape of the dose curve; as a rule, active = well fitted curve in the direction sought with a large enough effect; inconclusive = small, poorly fitted or top-dose-only effect, or another doubt; inactive = no such curve, though single readings can be large; an effect the other way counts as inactive or inconclusive.
SMILES,uPA surface inh,S2 tox,Giardia killer,HepG2 viability,TGFb SMAD3 inh,ATXN2 expr inh
CC(C)(C)c1cc([N+](=O)[O-])cc(C(C)(C)C)c1O,7.94µM*,?,-9.2,-40.2%,7.94µM*,?
O=Cc1cn(Cc2cccc([N+](=O)[O-])c2)c2ccccc12,-1.9%,?,10.2,-46.2%,0.708µM*,0.447µM*
COC(=O)[C@H]1[C@@H](OC(=O)c2ccccc2)C[C@@H]2CC[C@H]1N2C,·,i,·,·,·,·
CCOC(=O)[C@]12Cc3cc(C)ccc3[C@H]1N(Cc1ccccc1)C(=O)c1ccccc12,?,?,-5.2,-20.5%,10µM*,?
COc1ccc(NC(=O)Cn2c(=O)oc3cc(S(=O)(=O)N4CCC(C)CC4)ccc32)c(OC)c1,·,·,·,-30.3%,12.6µM*,·
CN(C1=C(NC(=O)c2ccccc2)C(=O)c2ccccc2C1=O)C1CCS(=O)(=O)C1 (stereo not given),10µM*,31.6µM*,-21.0,17.8µM*,17.8µM*,?
c1ccc(-c2ccc(-c3n(-c4ccccn4)c4ccccc4[n+]3-c3ccccn3)cc2)cc1,-25.7%,?,-23.7,-7.2%,17.8µM*,·
Cc1ccc(NC(=O)Nc2cc3c(cc2N2CCCCC2)n(C)c(=O)n3C)cc1Cl,·,i,·,-9.5%,?,-17.7%
COc1cc(NC(=O)c2cccc3c(-c4cccnc4)coc23)cc(OC)c1OC,·,?,·,-22.0%,2.5%,11.2µM*
COc1cc(/C=C(/C)[N+](=O)[O-])ccc1OCc1ccccc1Cl,-19.0%,31.6µM*,-17.3,7.94µM*,5.01µM*,25.1µM*
Oc1ccc2c3c1O[C@H]1[C@@H](O)C=C[C@H]4[C@H](C2)NCC[C@@]341,·,i,·,·,·,·
CCOC(=O)C(C)Oc1cc(C)cc2oc(=O)c3c(c12)CCCC3 (stereo not given),-23.6%,i,-2.0,-6.8%,-4.2%,58.9%
CCOC(=O)c1ccc(N2C(=O)c3n[nH]c(-c4cccs4)c3C2c2ccc(Cl)cc2Cl)cc1 (stereo not given),·,?,·,-112.2%,4.47µM*,?
O=Cc1cn(CCCOc2ccccc2)c2ccccc12,0.2%,i,2.2,-22.5%,?,0.2%
CC(C)=CCC/C(C)=C/CNC(=O)C[C@H]1C[C@H](C(=O)N(C(C)C)C(C)C)[C@@]2(C)c3[nH]c4cc(-c5ccco5)ccc4c3CCN2C1=O,?,?,-27.4,-45.7%,12.6µM*,?
C/C1=C\[C@@H](C)C/C=C/[C@H]2[C@@H]3O[C@]3(C)[C@@H](C)[C@H]3[C@H](Cc4c[nH]c5ccccc45)NC(=O)[C@]32C(=O)/C=C/C(=O)[C@@H]1O,0.794µM*,31.6µM*,-19.5,-98.3%,2.82µM*,?
Nc1ncn([C@@H]2O[C@H](CO)[C@@H](O)[C@H]2O)c(=O)n1,?,i,-17.5,-28.9%,11.2µM*,6.31µM*!
Cc1ccc2oc(=O)n(CCNC(=O)Nc3ccc(C)c(F)c3)c2c1,·,·,·,-35.0%,0.0%,·
c1ccc(N2CCNCC2)cc1,·,i,·,·,·,-0.1%
O=S(=O)(F)Cc1ccccc1,·,·,·,·,·,29.8%
N=c1c2c(-c3ccccc3)c(-c3ccccc3)n(Cc3ccccc3)c2ncn1C1CCC(O)CC1 (stereo not given),·,·,·,·,·,24.3µM*
NC(CCc1ccccc1)c1csc(NC(=O)Nc2ccccc2Oc2ccccc2)n1 (stereo not given),·,?,·,10µM*,?,?
Cc1cccc(N(C)S(=O)(=O)c2cc(-c3cnc(C4CC4)o3)ccc2C)c1,·,i,·,-31.5%,?,2.9%
CN1CCN(c2ccc([N+](=O)[O-])c3cccnc23)CC1,9.4%,i,-83.6*,-5.4%,20.8%,-5.3%
CC(C)C[C@H](CN)CC(=O)O,·,·,·,·,·,-4.2%
SMILES,uPA surface inh,S2 tox,Giardia killer,HepG2 viability,TGFb SMAD3 inh,ATXN2 expr inh
CN(C)c1ccc(/C=C/C=C/c2sc3ccccc3[n+]2C)cc1,-14.3%,?,-3.1,-20.2%,8.91µM*,?
CC12CC[C@H]3[C@@H](CCC4(O)C[C@H](O)CCC34/C=N/NC(=O)c3ccc(O)cc3)C1(O)CCC2C1=CC(=O)OC1 (stereo not given in full),-2.8%,i,-1.5,1.1%,13.9%,19.1%
O=C(CCl)Nc1nccs1,?,?,29.0,11.2µM*,11.2µM*,·
Nc1c(Br)cc2c3c(cccc13)-c1ccccc1-2,-1.0%,i,5.6,15.8µM*,63.1%,2.4%
O=C1N[C@@H](Cc2ccccc2)C(=O)N2[C@H]3Nc4ccccc4[C@@]3([C@]34C[C@H]5C(=O)N[C@@H](Cc6ccccc6)C(=O)N5[C@H]3Nc3ccccc34)C[C@@H]12,0.9%,12.6µM*,-4.7,-3.9%,?,?
CC1Cc2ccccc2N1C(=O)COC(=O)c1ccc(Cl)nc1 (stereo not given),2.2%,i,7.2,27.3%,24.2%,-4.2%
COc1cc(OC)c2c(-c3cccc(-c4ccc(N(C)C)cc4)c3)cc(=O)oc2c1,1µM*,i,-6.8,-7.0%,1.12µM*,1.2%
O=c1nc(/C=C/c2ccc(Cl)cc2Cl)cc(C(F)(F)F)[nH]1,?,i,8.4,11.2µM*,15.8µM*,·
Cc1cc(C)c(CN2CCN(C(=O)Cn3cnc4c(NCc5ccccc5)ncnc43)CC2)c(C)c1,?,?,-28.1,-10.4%,?,-29.1%
N#Cc1ccc(Cn2cc(C=O)c3ccccc32)cc1,-9.3%,i,-8.0,-47.3%,1.41µM*,?
C[C@@H]1O[C@@H](O[C@H]2C[C@@H](O)[C@]3(CO)[C@H]4[C@H](O)C[C@]5(C)[C@@H](C6COC(=O)C6)CC[C@]5(O)[C@@H]4CC[C@]3(O)C2)[C@H](O)[C@H](O)[C@H]1O (stereo not given in full),3.3%,?,2.7,-50.5%,?,0.562µM*
COc1ccc(NC(=O)CCn2cnc3onc(-c4ccc(F)cc4)c3c2=O)cc1OC,·,?,·,-19.9%,?,?
Cc1cccc(C)c1-n1nnnc1C(CCc1ccccc1)N1CCC(n2c(=O)[nH]c3ccccc32)CC1 (stereo not given),·,?,·,5.2%,?,?
